Only some compounds are listed: those with a hit (about 5.3% of all), similar ones and a draw of the others.
HIF activator – HIF pathway transcriptional activators, primary screen, cell-based, U2OS HRE-luciferase, luminescence. U2OS HRE-luciferase reporter; normalized: DMSO 0%, desferrioxamine 100%. activation, % at 7.5 µM (by protocol). hit rate 0.32% among 300,000. AID 1910, 2009;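 active = mean activation of at least 10% of the iron chelator positive control signal, with at least half of replicates also reaching 10%; inconclusive = mean and replicate majority disagree about reaching 10%; inactive = mean and most replicates under 10%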
Mot1-301 SUMO – yeast Mot1-301 growth rescue at high temperature, primary screen, SUMOylation pathway inhibitor project, S. cerevisiae, ATP luminescence, 38.5C; hit rate 1% among 320,000; S. cerevisiae Mot1-301 growth rescue; percent above DMSO median, 100 means doubled; growth rescue, % at 18.8 µM; AID 2716, 2010;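 active = every valid replicate shows activation above 250% relative to neutral control wells; inactive = the rest, any valid replicate at or below 250%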;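 note: OY570 slx delta 5 strain wells were the positive control but not used for scaling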
ALR inh – inhibitors of human ALR sulfhydryl oxidase, primary screen, biochemical, H2O2 detection, HRP-luminol luminescence, single point | FAD-linked sulfhydryl oxidase ALR (Homo sapiens), P55789 | purified ALR, DTT oxidation | inhibition, % (concentration not given with the values) | hit rate 3.8% among 290,000 | AID 485317, 2010;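 active = mean replicate inhibition above about 79%, with every replicate also reaching it, limit read from the data; inconclusive = only one of the two criteria met; inactive = mean below limit and not every replicate reaching it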
Target sequence (P55789 whole entry, looked up): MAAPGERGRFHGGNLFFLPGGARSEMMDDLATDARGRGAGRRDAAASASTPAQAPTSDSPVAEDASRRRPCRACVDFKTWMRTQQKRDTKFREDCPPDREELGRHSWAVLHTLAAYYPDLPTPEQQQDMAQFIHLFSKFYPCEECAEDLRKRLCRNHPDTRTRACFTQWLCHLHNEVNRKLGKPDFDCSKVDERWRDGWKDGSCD
M18AAP inhibitor – PfM18AAP inhibitors, malaria aminopeptidase, primary screen, biochemical, QFRET, recombinant enzyme. hit rate 1.2% among 290,000. inhibition, % at 7.35 µM. M18 aspartyl aminopeptidase (Plasmodium falciparum 3D7). H-Glu-NHMec fluorogenic cleavage. AID 1822, 2009;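 active = inhibition above the campaign mean inhibition over all tested compounds plus 3 SD, cut at about 28% in these data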;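 note: 0% = plate median of test compound wells and 100% = 2 mM ZnCl2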
Starred values were filed as active, the others as inactive; ? = inconclusive; . = not tested or not shown.

SMILES	HIF activator	Mot1-301 SUMO	ALR inh	M18AAP inhibitor
CC1(C)CC(=O)c2cc3c(N)c(C(=O)NCc4ccccc4)sc3nc2C1	-11	16	-8	1
CCN(CC)c1ccc(C=Nc2ccc(N(C)C)cc2)c(O)c1	1	10	98*	19
O=C(O)CN1C(=O)/C(=C\c2cccc(OCc3ccc(F)cc3)c2)SC1=S	-8	-6	68	-6
C=CCn1c(=S)[nH]c2sc3c(c2c1=O)CCCC3	0	-17	49	3
COc1ccc(NC(=O)C2CCCCC2)cc1S(=O)(=O)N1CCOCC1	.	-13	-4	.
Nc1cc(N)nc(SCC(=O)c2ccccc2)n1	0	2	99*	2
O=C(NN1C(=O)NC2(CCCCC2)C1=O)c1ccc(Cl)c(Cl)c1	.	-14	2	.
COc1cc(/C=C/C(=O)OCC(=O)N2CC(=O)Nc3ccccc32)ccc1O	0	-33	96*	12
CCN(CC)CCn1c2c(c(SCC(=O)Nc3ccc(C)c(F)c3)nc1=O)CCCC2	0	13	97*	.
CN(C)c1ccc(C(=S)N2CCN(c3ccccc3)CC2)cc1	0	720	99*	3
COC(=O)Nc1ccc(=O)n(Cc2c(Cl)cccc2Cl)c1	175*	372	-6	7
O/N=C(\Cc1cscn1)c1ccc(O)cc1O	0	-3	82*	-2
COc1cccc(-c2nnc(NC(=O)c3ccc(Cl)s3)o2)c1	0	-1	3	-7
Cc1ncc(CO)c(/C=N/Nc2cccc(Cl)n2)c1O	-15	10	86*	15
Cc1ccc(S(=O)(=O)N(C)Cc2ccccc2)cc1C(=O)N1CCCCC1	-1	336*	0	-15
CCN(C/C=C/c1ccccc1OC)Cc1ccccc1	-1	-13	.	2
O=C(c1cccc([N+](=O)[O-])c1)N1CCN(S(=O)(=O)/C=C/c2ccccc2)CC1	.	-6	-1	.
S=c1[nH]nc(-c2ccco2)n1Cc1ccccc1	.	3	92*	16
Cc1cccc(C(=O)N/C(=C\c2ccco2)C(=O)N2CCCC2)c1	0	-19	95*	29*
Cc1ccc(C(=O)N2CCC3(CC2)NCCc2[nH]cnc23)cc1C	0	-5	-1	-1
CC(C)CCOc1ccc(NC(=O)C2OC3OC(C)(C)OC3C3OC(C)(C)OC23)cc1 (configuration not stated)	0	-1	-4	6
COc1ccc(N2CCN(CC(=O)N3N=CCC3c3ccccc3)CC2)cc1 (configuration not stated)	0	2	84*	-2
C=CCn1c(C)cc(C(=O)CSc2ccc(NC(C)=O)cc2)c1C	1	5	98*	1
O=C(c1ccccc1)N1CCc2ccccc21	0	4	.	-4
O=C(NCc1ccccc1)c1nc[nH]c1C(=O)N1CCN(c2ccccc2)CC1	.	-13	98*	.
SMILES	HIF activator	Mot1-301 SUMO	ALR inh	M18AAP inhibitor
Cc1sc(/N=C/c2c(O)ccc3ccccc23)c(C#N)c1C	0	11	-11	10
O=C(/C=C/c1ccc(O)c([N+](=O)[O-])c1)c1ccc2ccccc2c1	0	152	0	1
Cc1ccc2c(c1)NC(=O)c1cccnc1N2	2	1	98*	-72
CC(C)(C)c1ccc(C(=O)NN2C(=O)CSC2=S)cc1	1	-21	42	21
CCOC(=O)c1ccc(NC(=O)CSc2nnc(C)n2-c2ccccc2)cc1	2	119	-7	-6
NNC(=S)Nc1ccc(S(=O)(=O)N2CCOCC2)cc1	-1	-3	98*	3
O=C(c1ccc(CS(=O)(=O)c2ccc(Br)cc2)o1)N1CCCC1	.	1	96*	-10
CC(C)COP(=O)(OCC(C)C)C(O)c1ccc(N(C)C)cc1 (configuration not stated)	0	-3	92*	10
O=C(CNCc1ccc(F)cc1)Nc1cc(S(=O)(=O)N2CCOCC2)ccc1Cl	.	5	-1	.
Cn1nccc1C(=O)N1CCCC(Nc2ccc(F)cc2)C1 (configuration not stated)	0	-1	72	8
C#CCn1c(=NC(=O)CSCC(=O)N2CCOCC2)sc2ccccc21	0	-8	96*	-11
CCC(=O)Nc1ccc(NC(=O)CSc2nnnn2-c2cccnc2)cc1C	0	-7	-36	2
Nc1cc(N)nc(SCC(=O)Nc2ccccc2)n1	0	-7	-8	0
CCOC(=O)c1c(CSc2ccccc2)n(C)c2ccc(O)c(CN3CCOCC3)c12	-1	3	25	-2
Brc1ccc(OCc2ccccc2)c(CNCc2ccncc2)c1	0	262*	1	6
C=CCOc1cccc(C2C(C(=O)c3cc4ccccc4o3)=C(O)C(=O)N2c2cc(C)on2)c1 (configuration not stated)	1	-15	-12	11
CCOC(=O)C1CCN(C(=O)c2cccc(NC3=NC4CS(=O)(=O)CC4S3)c2)CC1 (configuration not stated)	0	-7	-14	-6
Nc1nc(NCCN2CCOCC2)nc(NCc2ccccc2)c1[N+](=O)[O-]	1	8	-1	-8
S=c1[nH]nc(C2CCCCC2)n1/N=C/c1ccccn1	0	4	96*	15
CCOC(=O)C1CCCN(C2=NC(=O)/C(=C/c3ccc(OC)cc3OC)S2)C1 (configuration not stated)	-1	-1	13	28*
COCCN(C(=O)COC(=O)c1oc2ccc(OC)cc2c1C)c1c(N)n(Cc2ccccc2)c(=O)[nH]c1=O	0	9	-2	2
CN(C)/C=C(\C#N)C(=O)N/N=C/c1ccc(F)cc1	0	.	13	0
COC(=O)c1ccc(NC(=O)CSC2=Nc3ccccc3C3CC=NN23)cc1 (configuration not stated)	0	4	97*	-1
COc1ccc(N2CCN(CC(=O)NC(=O)NCc3ccco3)CC2)cc1	0	-15	64	2
CC(C)(C)c1ccc(C(=O)NNC(=O)C2CCCCC2)cc1	0	-3	-5	-6
SMILES	HIF activator	Mot1-301 SUMO	ALR inh	M18AAP inhibitor
Cc1cc(=O)[nH]c(N/N=C/c2ccc(Cl)cc2Cl)n1	0	0	-6	-1
Cc1cccc(C)c1NC(=O)CNC(=O)c1cccnc1	0	196	-3	-18
COC(=O)c1ccc2c(CCO)c[nH]c2c1	2	3	0	-7
COc1ccc(NC2=C3CC(C)CC=C3N(c3ccc(OC)cc3)C2=O)cc1 (configuration not stated)	0	-11	66	10
C/C(=N/NC(=O)Cc1c(C)[nH][nH]c1=O)c1ccc(O)cc1	0	13	98*	4
CCOc1ccc(NC(=O)CCCn2c(=S)[nH]c3ccsc3c2=O)cc1	0	10	6	3
Cc1ccc([N+](=O)[O-])cc1N=C1C(=O)Nc2ccccc21	-5	9	-12	-11

Compound activity from PubChem.
